Data as given in ChEMBL document CHEMBL4296183, “CO-ADD screening of NIH NCI Natural Product Set III” (2020).
For part of these data: Entries with a potency or affinity are not part of this list.

Columns and labels:
Staphylococcus aureus = test: Antibacterial activity against Staphylococcus aureus MRSA ATCC 43300 (CO-ADD:GP_020); MIC in CAMBH media using NBS plates, by Resazurin F(560/590); format: functional; conditions: Concentration 20 uM, ASSAY_TEST Inhibition of Bacterial Growth, detection method Resazurin, Fluorescence (ex560/em590), MEDIA CAMHB, plate type 384well, CORNING #3640, time 18 hr
Acinetobacter baumannii = test: Antibacterial activity against Acinetobacter baumannii ATCC 19606 (CO-ADD:GN_034); MIC in CAMBH media using NBS plates, by Resazurin F(560/590); format: functional; conditions: Concentration 20 uM, ASSAY_TEST Inhibition of Bacterial Growth, detection method Resazurin, Fluorescence (ex560/em590), MEDIA CAMHB, plate type 384well, CORNING #3640, time 18 hr
Escherichia coli = test: Antibacterial activity against Escherichia coli ATCC 25922 (CO-ADD:GN_001); MIC in CAMBH media using NBS plates, by Resazurin F(560/590); format: functional; conditions: Concentration 20 uM, ASSAY_TEST Inhibition of Bacterial Growth, detection method Resazurin, Fluorescence (ex560/em590), MEDIA CAMHB, plate type 384well, CORNING #3640, time 18 hr
Klebsiella pneumoniae = conditions: Concentration 20 uM; ASSAY_TEST Inhibition of Bacterial Growth; detection method Absorption (OD600); MEDIA CAMHB; plate type 384well; NBS; CORNING #3640; time 18 hr
Candida albicans = conditions: 20 µM
Cryptococcus neoformans = conditions: Concentration 20 uM; ASSAY_TEST Inhibition of Fungal Growth; detection method Resazurin; Absorption (OD600-OD570); plate type 384well; NBS; CORNING #3640

Structure (SMILES) | Inhibition (Staphylococcus aureus) | Inhibition (Acinetobacter baumannii) | Inhibition (Escherichia coli) | Inhibition (Klebsiella pneumoniae) | Inhibition (Candida albicans) | Inhibition (Cryptococcus neoformans)
CC(=O)O[C@@H]1[C@@H](O)C2=C3[C@]4(C)[C@@H]1C(C)(C)C(=O)C[C@@H]4[C@]3(O)[C@H](OC(C)=O)[C@@]1(C[C@@H]1C)C2=O | 17.09% | -6.85% | 0.22% | 10.98% | -0.55% | -8.42%
COC1C(O)C(C)OC(OC2C(Oc3cccc4c(O)c5c(=O)oc6ccc(C)c7c(=O)oc(c34)c5c67)OC(C)C(O)C2O)C1O (stereo not given) | -17.7% | -6.91% | -0.53% | 2.04% | -2.79% | -9.89%
C=C1C(=O)OC2C1CCC(C)C1(O)C=CC(=O)C21C (stereo not given) | -5.72% | -10.47% | 2.36% | 3.79% | -0.93% | -3.28%
CC[C@](C)(O)C(=O)O[C@H]1C(=O)O[C@@H]2C[C@H]3C(C)=C[C@H](O)[C@@H](O)[C@]3(C)[C@H]3[C@@]4(O)OC[C@]32[C@@H]1[C@@H](C)[C@H]4O | 12.34% | -9.38% | 1.71% | 10.36% | 4.77% | -4.27%
COc1cccc2c1cc([N+](=O)[O-])c1c(C(=O)O)cc3c(c12)OCO3 [ARISTOLOCHIC ACID] | -13.97% | -2.12% | 5.35% | -1.07% | 8.48% | -6.51%
CC12C(=O)C=CCC1=CCC1C2CCC2(O)C(=O)OC3(C)C4CC5(C)C(COC16OC23C5C6=O)C(=O)O4 (stereo not given) | 21.05% | -16.5% | 8.61% | -1.2% | -2.84% | -7.36%
CC(=O)OC(C)(C)/C=C/C(=O)[C@](C)(O)[C@H]1[C@H](O)C[C@@]2(C)[C@@H]3CC=C4[C@@H](C=C(O)C(=O)C4(C)C)[C@]3(C)C(=O)C[C@]12C [CUCURBITACIN E] | -16.96% | -9.18% | 4.67% | -1.27% | -1.39% | -7.52%
COc1ccc2c3c([nH]c2c1)[C@H](C=C(C)C)N1C(=O)[C@@H]2CCCN2C(=O)[C@@H]1C3 [FUMITREMORGIN] | -0.07% | 0.14% | 5.9% | -0.45% | 1.52% | -5.88%
CC[C@@]1(O)C(=O)OCc2c1cc1n(c2=O)Cc2cc3ccccc3nc2-1 [CAMPTOTHECIN] | 9.46% | -0.94% | 5.98% | 5.61% | 4.14% | -6.71%
COc1ccc(C(=O)O[C@H]2CC[C@@]3(C)[C@@H]4CC[C@H]5[C@]6(O)C[C@H](O)[C@@]7(O)[C@@H](CN8C[C@@H](C)CC[C@H]8[C@@]7(C)O)[C@]6(O)C[C@@]53OC24O)cc1OC | 16.97% | -4.41% | 7.62% | 3.66% | -1.53% | -9.31%
COc1ccc2c(c1OC)CN1CCc3cc4c(cc3C1C2)OCO4 (stereo not given) [TETRAHYDROBERBERINE] | 10.57% | -8.62% | 7.87% | -2.26% | -1.05% | -13.18%
O=P1(N(CCCl)CCCl)NCCCO1 (stereo not given) [CYCLOPHOSPHAMIDE ANHYDROUS] | 22.17% | -9.14% | 1.21% | 1.43% | -2.64% | -8.46%
CC1CCC2C(C)C3C(CC4C5CC=C6CC(OC7OC(CO)C(O)C(OC8OC(CO)C(O)C(O)C8O)C7OC7OC(C)C(O)C(O)C7O)CCC6(C)C5CCC43C)N2C1.Cl (stereo not given) | -4.66% | -5.32% | -0.39% | 4.14% | -2.24% | -10.4%
C1CCC(NC2CCCCC2)CC1.COC1C(OC(=O)/C=C/C=C/C=C/C=C/C(=O)O)CCC2(CO2)C1C1(C)OC1CC=C(C)C (stereo not given) | 16.49% | -13.86% | 8.82% | -0.23% | 9.6% | -7.96%
CO[C@@H]1[C@H](O)CC[C@]2(CO2)[C@H]1[C@@]1(C)O[C@@H]1CC=C(C)C | 4.97% | 1.38% | 4.31% | 14.33% | 4.27% | -4.91%
COc1c2c(c(CC=C(C)C)c3oc(=O)c(-c4ccc(O)cc4)c(O)c13)OC(C)(C)C=C2 [LONCHOCARPIC ACID] | 25.18% | -13.6% | 7.94% | -4.69% | -1.79% | -11.25%
CN1CCc2cc3c(cc2[C@H]1[C@@H]1OC(=O)c2c1ccc1c2OCO1)OCO3 [BICUCULLINE] | 11.14% | -4.97% | 3.43% | 11.38% | -1.4% | -11.52%
CC[C@H]1CN2CCc3cc(OC)c(OC)cc3[C@@H]2C[C@@H]1C[C@H]1NCCc2c1[nH]c1ccc(O)cc21 [TUBULOSINE] | 2.68% | -12.49% | 3.63% | -0.53% | 2.67% | -8.19%
CC(O)CCC(=O)c1ccoc1 (stereo not given) | -1.39% | -6.14% | 1.51% | -0.54% | -0.15% | -5.46%
C=C1C(=O)O[C@@H]2C[C@@H](C)[C@@H]3C=CC(=O)[C@@]3(C)[C@@H](O)[C@H]12 [HELENALIN] | 9.39% | -4.22% | 4.79% | 9.92% | 2.42% | -2.82%
CC1CCC2C(C)C(=O)OC3OC4(C)CCC1C32OO4 (stereo not given) | 7.59% | -3.18% | 7.05% | 14.85% | 23.7% | -16.17%
OC1CN2CC[C@H](O)[C@@H]2C(O)[C@@H]1O (stereo not given in full) | -15.58% | -6.5% | 3.63% | -1.47% | 2.3% | -9.42%
CC(C)(O)C1C2OC(=O)C1C1(O)CC3OC34C(=O)OC2C14C (stereo not given) | -15.24% | -3.06% | 2.11% | 1.65% | 3.44% | -6.7%
CCN1C[C@]2(COC)[C@H](O)C[C@H](OC)[C@]34C1[C@H]([C@H](OC)[C@H]23)[C@]1(OC(C)=O)[C@H]2[C@@H](OC(=O)c3ccccc3)[C@](O)(C[C@H]24)[C@@H](OC)[C@@H]1O | 12.16% | -8.01% | 7.77% | 3.92% | -0.67% | -9.39%
COc1ccc2c(c1O)-c1c(OC)c(OC)cc3c1C(C2)N(C)CC3 (stereo not given) | 23.71% | 2.34% | 4.51% | 6.13% | -0.15% | -10.21%
CCC/C=C/C=C/C(=O)OC1/C(=C/C(=O)OC)CC2CC(C(C)O)OC(=O)CC(O)CC3CC(OC(C)=O)C(C)(C)C(O)(CC4C/C(=C/C(=O)OC)CC(/C=C/C(C)(C)C1(O)O2)O4)O3 (stereo not given) | 15.23% | -8.5% | 2.2% | 8.82% | -7.78% | -7.31%
C=C1C(C)C2C(Cc3ccccc3)NC(=O)C23C(OC(C)=O)/C=C/C(C)(O)CC(C)C/C=C/C3C1O (stereo not given) | -5.72% | -9.16% | -0.68% | -1.52% | 1.45% | -3.95%
C[C@H]1CCC/C=C/[C@@H]2C[C@H](O)C[C@H]2[C@H](O)/C=C/C(=O)O1 [BREFELDIN A] | 11.17% | -7.42% | 11.85% | -5.16% | 51.3% | -9.22%
CC1OC(=O)C2CC3CCCCC3C(/C=C/C3CCCC(C)N3C)C12 (stereo not given) | 14.11% | -6.83% | 5.85% | 4.75% | 0.31% | -10.1%
CCCCCC(O)C1C(=O)OC(C)C(O)/C=C/C=C/C=C/C=C/C=C(\C)C(O)C(O)C(O)CC(O)CC(O)CC(O)CC(O)CC1O (stereo not given) | -5.29% | 1.14% | 2.6% | 3.06% | -5.54% | -5.55%
